According to PubChem BioAssay AID1159580 (chemical genetic matrix, 2015):
Screen size: about 5,500 compounds; about 2,000 (36%) were called active. Not shown: some 18% with an inconclusive outcome. Cut-off read from the data, not from the text of the source: active = normalized growth mostly below about 0.91 (no sharp cut-off); inconclusive = no clear call, values can overlap the other calls; inactive = mostly above about 0.92. Some of the results follow.

Experiment: chemical genetic growth profiling, strain panel (AID 1159580);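 note: tested at 20 µM; growth read once vehicle control cultures reached saturation at 30 °C; 1 = growth at the plate median or of vehicle wells; lower values mean less growth of the strain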
Details: growth OD

Measured: normalized growth

CCC(C)C(=O)OC1[C@@H]2CC3=C4CC(=O)O[C@@H](c5ccoc5)[C@]4(C)CCC3[C@@](C)(C2=O)[C@@H](CC(=O)OC)C1(C)C (stereo partly specified)
inactive: S. cerevisiae deletion strains, locus YJL187C, strain SWE1, stronger effect = lower value 1.01 | S. cerevisiae deletion strains, locus YJR066W, strain TOR1, stronger effect = lower value 0.91 | S. cerevisiae deletion strains, locus YJR075W, strain HOC1, stronger effect = lower value 1.01 | S. cerevisiae deletion strains, locus YKL009W, strain mrt4, stronger effect = lower value 0.965 | S. cerevisiae deletion strains, locus YKL068W, stronger effect = lower value 0.999 | S. cerevisiae deletion strains, locus YKL085W, strain MDH1 (second series), stronger effect = lower value 0.988 | S. cerevisiae deletion strains, locus YKL085W, strain MDH1, stronger effect = lower value 0.988 | S. cerevisiae deletion strains, locus YKL160W, strain elf1, stronger effect = lower value 1.01 | S. cerevisiae deletion strains, locus YKR001C, strain vps1, stronger effect = lower value 1.01 | S. cerevisiae deletion strains, locus YKR026C, strain gcn3, stronger effect = lower value 1.01 | S. cerevisiae deletion strains, locus YKR091W, strain srl3, stronger effect = lower value 1 | S. cerevisiae deletion strains, locus YLL001W, strain dnm1, stronger effect = lower value 1.01 | S. cerevisiae deletion strains, locus YLL026W, stronger effect = lower value 1 | S. cerevisiae deletion strains, locus YLL041C, strain sdh2, stronger effect = lower value 1.01 | S. cerevisiae deletion strains, locus YLR027C, strain aat2, stronger effect = lower value 1.02 | S. cerevisiae deletion strains, locus YLR039C, strain RIC1, stronger effect = lower value 0.974 | S. cerevisiae deletion strains, locus YLR058C, strain SHM2, stronger effect = lower value 1.01 | S. cerevisiae deletion strains, locus YLR102C, strain apc9, stronger effect = lower value 1 | S. cerevisiae deletion strains, locus YLR113W, strain HOG1, stronger effect = lower value 1.03 | S. cerevisiae deletion strains, locus YLR221C, strain rsa3, stronger effect = lower value 0.998 | S. cerevisiae deletion strains, locus YLR258W, strain gsy2, stronger effect = lower value 1.01 | S. cerevisiae deletion strains, locus YLR262C, strain YPT6 (second series), stronger effect = lower value 0.947 | S. cerevisiae deletion strains, locus YLR268W, strain sec22, stronger effect = lower value 0.989 | S. cerevisiae deletion strains, locus YLR320W, strain mms22, stronger effect = lower value 1.01 | S. cerevisiae deletion strains, locus YLR342W, strain FKS1 (second series), stronger effect = lower value 1 | S. cerevisiae deletion strains, locus YLR342W, strain FKS1, stronger effect = lower value 1 | S. cerevisiae deletion strains, locus YLR357W, strain rsc2, stronger effect = lower value 0.991 | S. cerevisiae deletion strains, locus YLR370C, strain arc18, stronger effect = lower value 1.01 | S. cerevisiae deletion strains, locus YLR371W, strain rom2, stronger effect = lower value 1 | S. cerevisiae deletion strains, locus YLR384C, strain iki3, stronger effect = lower value 1.02 | S. cerevisiae deletion strains, locus YLR418C, strain cdc73, stronger effect = lower value 1.04 | S. cerevisiae deletion strains, locus YML016C, strain PPZ1, stronger effect = lower value 0.997 | S. cerevisiae deletion strains, locus YML032C, strain rad52, stronger effect = lower value 1.01 | S. cerevisiae deletion strains, locus YML120C, strain ndi1, stronger effect = lower value 1 | S. cerevisiae deletion strains, locus YML124C, strain tub3, stronger effect = lower value 1.01 | S. cerevisiae deletion strains, locus YMR058W, strain fet3, stronger effect = lower value 1.01 | S. cerevisiae deletion strains, locus YMR078C, strain ctf18, stronger effect = lower value 1.01 | S. cerevisiae deletion strains, locus YMR125W, strain sto1, stronger effect = lower value 1 | S. cerevisiae deletion strains, locus YMR129W, stronger effect = lower value 1.01 | S. cerevisiae deletion strains, locus YMR205C, strain PFK2, stronger effect = lower value 1 | S. cerevisiae deletion strains, locus YMR223W, strain ubp8, stronger effect = lower value 1 | S. cerevisiae deletion strains, locus YMR231W, strain pep5, stronger effect = lower value 0.973 | S. cerevisiae deletion strains, locus YMR307W, strain GAS1, stronger effect = lower value 1.05 | S. cerevisiae deletion strains, locus YNL067W, strain RPL9B, stronger effect = lower value 1.03 | S. cerevisiae deletion strains, locus YNL071W, strain lat1, stronger effect = lower value 1.01 | S. cerevisiae deletion strains, locus YNL128W, strain TEP1, stronger effect = lower value 0.995 | S. cerevisiae deletion strains, locus YNL183C, strain NPR1, stronger effect = lower value 0.927 | S. cerevisiae deletion strains, locus YNL209W, strain ssb2, stronger effect = lower value 1 | S. cerevisiae deletion strains, locus YNL233W, strain BNI4, stronger effect = lower value 0.995 | S. cerevisiae deletion strains, locus YNL248C, strain rpa49, stronger effect = lower value 1 | S. cerevisiae deletion strains, locus YNL250W, strain rad50, stronger effect = lower value 1.03 | S. cerevisiae deletion strains, locus YNL271C, strain bni1, stronger effect = lower value 1 | S. cerevisiae deletion strains, locus YNL298W, strain CLA4, stronger effect = lower value 1.02 | S. cerevisiae deletion strains, locus YNL307C, strain MCK1, stronger effect = lower value 1 | S. cerevisiae deletion strains, locus YNL322C, strain KRE1 (second series), stronger effect = lower value 0.999 | S. cerevisiae deletion strains, locus YNR049C, strain mso1, stronger effect = lower value 1.01 | S. cerevisiae deletion strains, locus YNR052C, strain pop2, stronger effect = lower value 1.01 | S. cerevisiae deletion strains, locus YOL012C, strain htz1 1.11 | S. cerevisiae deletion strains, locus YOL147C, strain pex11, stronger effect = lower value 1 | S. cerevisiae deletion strains, locus YOR001W, strain rrp6, stronger effect = lower value 1.01 | S. cerevisiae deletion strains, locus YOR061W, strain CKA2, stronger effect = lower value 0.995 | S. cerevisiae deletion strains, locus YOR069W, strain VPS5, stronger effect = lower value 1.01 | S. cerevisiae deletion strains, locus YOR070C, strain gyp1, stronger effect = lower value 1.01 | S. cerevisiae deletion strains, locus YOR080W, strain dia2, stronger effect = lower value 0.996 | S. cerevisiae deletion strains, locus YOR083W, strain WHI5, stronger effect = lower value 1 | S. cerevisiae deletion strains, locus YOR106W, strain vam3, stronger effect = lower value 1.02 | S. cerevisiae deletion strains, locus YOR136W, strain idh2, stronger effect = lower value 0.994 | S. cerevisiae deletion strains, locus YOR144C, strain elg1, stronger effect = lower value 1.01 | S. cerevisiae deletion strains, locus YOR184W, strain ser1, stronger effect = lower value 0.983 | S. cerevisiae deletion strains, locus YOR231W, strain MKK1, stronger effect = lower value 0.973 | S. cerevisiae deletion strains, locus YOR265W, strain rbl2, stronger effect = lower value 0.999 | S. cerevisiae deletion strains, locus YOR270C, strain vph1, stronger effect = lower value 1.03 | S. cerevisiae deletion strains, locus YOR290C, strain snf2, stronger effect = lower value 0.978 | S. cerevisiae deletion strains, locus YOR316C, strain cot1, stronger effect = lower value 1 | S. cerevisiae deletion strains, locus YPL051W, strain arl3, stronger effect = lower value 1 | S. cerevisiae deletion strains, locus YPL078C, strain atp4, stronger effect = lower value 1.04 | S. cerevisiae deletion strains, locus YPL106C, strain sse1, stronger effect = lower value 1.01 | S. cerevisiae deletion strains, locus YPL240C, strain hsp82, stronger effect = lower value 1 | S. cerevisiae deletion strains, locus YPL241C, strain CIN2, stronger effect = lower value 0.998 | S. cerevisiae deletion strains, locus YPL256C, strain CLN2, stronger effect = lower value 0.943 | S. cerevisiae deletion strains, locus YPR119W, strain clb2, stronger effect = lower value 1.01 | S. cerevisiae deletion strains, locus YPR141C, strain kar3, stronger effect = lower value 1.01 | S. cerevisiae deletion strains, locus YPR163C, strain tif3, stronger effect = lower value 1 | S. cerevisiae deletion strains, locus YPR167C, strain met16, stronger effect = lower value 0.995 | S. cerevisiae deletion strains, strain wtn01, stronger effect = lower value 0.993 | S. cerevisiae strains, strain wild type, stronger effect = lower value 0.978
